Source: PubChem
Shiga toxin inh = Shiga toxin inhibition; Vero cells, Shiga toxin protein synthesis inhibition reporter; inhibition, % at 38.7 µM; 290,000 tested, 9.2% active; AID 2315; in the data active = inhibition mostly above about 28%, no sharp cut-off; inactive = mostly below about 43%; note: 0% is about no effect
Sm TGR inh = S. mansoni TGR enzyme inhibition; Potency, µM (titrated, usually from 114 µM), without a hit: at the top dose activity change, negative = inhibition, actives largely listed as inhibitors; 360,000 tested, 3% active; AID 485364; purified TGR, DTNB reduction, TNB absorbance 405 nm; note: potency is the fitted concentration of half-maximal effect; % is set by controls: 0 for no effect and ±100 for the full control effect; nearly all actives have a fitted effect of over 60% in size
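Kinetic colorimetric format: TGR-catalysed, NADPH-driven DTNB reduction monitored via TNB absorbance. Enzyme dispensed at 20 nM; compound exposure 15 min at room temperature before reaction start.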
Pf growth 96h = P. falciparum growth inhibition at 96 hour, primary screen for plastid delayed-death inhibitors; P. falciparum luciferase reporter growth, 96 h; Potency, µM (series often up to 28.7 µM), without a hit: at the highest dose activity change, negative = inhibition, hits mostly inhibitors; 320,000 tested, 6.9% active; note: potency is the fitted concentration of half-maximal effect; % is set by controls: 0 for no effect and ±100 for the full control effect
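P. falciparum expressing integrated firefly luciferase, in erythrocytes at 2% hematocrit, 0.05% parasitemia, incubated with compounds 96 h at 37 C, 5% CO2. Growth inhibition read as loss of luminescence; two-generation exposure targets delayed-death apicoplast inhibitors.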
CHX counter = counter-screen hit for Shiga toxin inhibitors, cycloheximide; cell reporter, cycloheximide protein synthesis inhibition counterscreen; max response, %; 300,000 tested, 12% active; AID 2314; in the data active = max response mostly above about 13%, no sharp cut-off; inactive = mostly below about 14%; note: read at 38.3 µM for the half of the compounds with a filed dose; 0% is about no effect
NS1 function inh = blocks influenza NS1 protein function; Potency, µM (series often up to 46.1 µM), for inactives: at the top dose activity, positive = more growth; 270,000 tested, 0.4% active; AID 2326; calls by dose curve; note: potency is the fitted concentration of half-maximal effect; actives are rising curves; nearly all actives have a fitted effect of over 50% in size
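In this qHTS, NS1 from influenza A is expressed in budding yeast, where it slows growth. Cells are switched from glucose to 2% galactose medium (pH 6.0, -URA), treated with compound, and growth recovery is read at OD600.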
Pf growth 48h = inhibits P. falciparum growth in the first generation, 48 h. Potency, µM (doses to about 28.7 µM), for inactives: at the highest dose activity change, negative = inhibition, usual class: inhibitors. P. falciparum luciferase growth in erythrocytes, 48 h. 310,000 tested, 5.9% active; note: potency is the fitted concentration of half-maximal effect; % is set by controls: 0 for no effect and ±100 for the full control effect
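Growth was read as firefly luciferase luminescence after a 48 h, 37 C, 5% CO2 exposure of compounds to reporter-bearing P. falciparum cultures (0.1% parasitemia, 2% hematocrit final) in Albumax-supplemented RPMI 1640.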
* = called active by the depositor; ? = inconclusive; / = not tested or not shown; + = active, no number; ! = not active in a repeat; [ ] = dose if it differs, or a comment. Sampled rows, rich in hits. Any-hit rate of the full collection: about 21%. Unless noted, calls come from the whole dose curve; as a rule, active = well fitted curve in the direction sought with a large enough effect; inconclusive = small, poorly fitted or top-dose-only effect, or another doubt; inactive = no such curve, though single readings can be large; an effect the other way counts as inactive or inconclusive.

SMILES | Shiga toxin inh | Sm TGR inh | Pf growth 96h | CHX counter | NS1 function inh | Pf growth 48h
CCN(c1ccccc1)S(=O)(=O)c1cccc(C(=O)N2CCN(S(=O)(=O)c3ccccc3)CC2)c1 | -7.1 | -9.2% | 8.28µM* | 0.3 | 15.1% | ?
Cc1nc2cc3ccccc3cc2n1C | 48.4* | 4.0% | -84.3% | 19.1* | -37.2% | -2.8%
CCCCN=C(C)c1c(O)c2ccccc2oc1=O | 64.6 | -23.3% | 62.2% | 32.0* | -229.1% | 94.9%
CN(C)C(=O)CN1C(=O)NC(c2ccccc2)(c2ccccc2)C1=O | -11.3 | -4.5% | 18.2% | -3.8 | -13.1% | 25.4%
CCOc1cccc2cc(-c3csc(NC(=O)CCC(=O)N4CCC(C)CC4)n3)c(=O)oc12 | 21.0 | -21.7% | 14.2% | -1.1 | 5.2% | /
Nc1nc2ccccc2n1C(=O)c1ccccc1 | -14.2 | / | 122.7% | 2.5 | 1.1% | -49.2%
COc1ccc(C)cc1NC(=O)C(=O)NCc1ccncc1 | 56.7 | 3.8% | ? | -7.6 | -6.7% | 4.0%
COc1ccc2cc(CN(CC3COCCO3)S(=O)(=O)c3ccccc3)c(=O)[nH]c2c1 (stereo not drawn) | -17.7 | 0.0% | 13.0%[5.75 µM] | -1.2 | -8.7% | -15.8%
Cc1ccc(NC(=O)CNC2CCS(=O)(=O)C2)cc1C (stereo not drawn) | -4.4 | -9.9% | 80.1% | -4.4 | / | 19.6%
CCNS(=O)(=O)c1ccc(NC(=O)c2cccnc2)cc1 | -20.1 | 0.0% | / | 0.7 | 2.4% | 14.0%
COc1cc(OC)cc(C(=O)Nc2ccc3c(c2)n(C)c(=O)n3C)c1 | 19.7 | -23.6% | 55.2% | 3.9 | 8.9% | 3.0%
COc1cc(C2NC(=O)NC(C)=C2C(=O)OC2CCC(C)CC2)ccc1O (stereo not drawn) | -16.0 | 0.5% | 2.62µM* | -4.0 | 13.1% | 11.7µM*
Cc1ccc(Cl)cc1N1CCN(C(=S)NCCc2ccccc2)CC1 | 15.7 | 0.4% | 15.6%[1.15 µM] | 20.0 | 6.4% | -9.7%
COC(=O)c1ccc2c(c1)C(C)(C)C(/C=C/c1ccc(OC)c(OC)c1OC)=[N+]2C | -28.1 | -47.9% | 2.33µM* | -11.4 | -9.4% | 2.33µM*
Cc1ccccc1CSc1cn(CCNC(=O)c2cccs2)c2ccccc12 | / | -1.5% | / | / | / | /
Cc1cc(OCC(=O)N2CCOCC2)cc2oc(=O)c3ccccc3c12 | 35.5* | -3.4% | ? | 20.9* | -9.7% | 33.5%
O=C(O)c1ccccc1NCn1c(=S)sc2ccccc21 | / | / | / | / | -0.3% | /
CCCCCCc1cc2cc(/C(N)=N/NC(=O)c3ccncc3)c(=O)oc2cc1O | / | 0.1% | 20.5% | / | / | 3.29µM*
CCC(=NCCc1c(C)[nH]c2ccc(C)cc12)C1=C(O)CC(c2ccccc2)CC1=O (stereo not drawn) | -13.2 | -4.9% | ? | -4.6 | 2.6% | ?
O=C(c1ccccc1)N1CCN(c2ccc(Cl)cc2)CC1 | 19.4 | -2.6% | 14.7µM* | 12.4 | -106.2% | ?
O=C(N/N=C1/CC2C=CCC12)c1cccs1 (stereo not drawn) | 80.3* | -3.5% | 25.6% | 42.1* | -9.5% | 101.5%
Cc1ccc(NC(=O)Cn2ncc(Cl)c(Cl)c2=O)cc1S(=O)(=O)N1CCCCC1 | / | 8.91µM* | ? | / | / | ?
Cc1ccccc1-c1noc(CSc2nc(-c3ccc(F)cc3)cc(=O)[nH]2)n1 | / | 4.0% | / | / | / | /
O=C(CCn1nnc2ccccc21)N1CCN(c2ccccc2)CC1 | 78.1* | -22.2% | -10.8% | 26.9 | -2.4% | 38.4%
O=C(COCc1cc(-c2ccc(F)cc2)on1)Nc1cc(Cl)ccc1O | / | -0.3% | / | / | / | /
SMILES | Shiga toxin inh | Sm TGR inh | Pf growth 96h | CHX counter | NS1 function inh | Pf growth 48h
COc1cccc(CNC(=O)Cn2nc3c(cc2=O)CCCC3)c1OC | / | 7.4% | / | / | / | /
Cc1cccc(C2=NN(c3ccccc3)[C@H](CO)[C@H]2C)c1 | + | / | / | 21.6 | / | /
CCc1ccc(-n2c(Cc3ccccc3)n[nH]c2=S)cc1 | -10.8 | 2.7% | -8.1% | -0.6 | 10.5% | 30.2%
O=C(Nc1ccccn1)c1cc2ccccc2o1 | -7.1 | -15.7% | ? | -1.7 | -11.3% | 116.3%
CC[C@@H](C)C(NC(=O)OC(C)(C)C)c1cn([C@@H](CCCCNC(=O)OC(C)(C)C)C(=O)N2CCN(C(=O)OC(C)(C)C)CC2)nn1 (stereo partly drawn) | 14.2 | -2.3% | 4.15µM* | 1.3 | -2.1% | ?
CC(=O)Oc1ccc2ccccc2c1C(NC(=O)Cc1ccccc1)c1ccc(Cl)cc1 (stereo not drawn) | -15.8 | -19.7% | 2.94µM* | -0.7 | 10.2% | 4.65µM*
CCOC(=O)c1c(C)oc2c1c(CN1CCN(CCO)CC1)c(O)c1ccccc12 | 117.8* | 0.282µM* | 212.8% | 35.6* | / | 124.5%
COc1cc(CNc2ccccc2SC)cc(OC)c1OC | -10.7 | -2.5% | ? | -2.0 | -3.2% | /
Cc1cc(C)cc(NC(=S)NC2CC3CCCC(C2)N3C2CCCC2)c1 (stereo not drawn) | -15.8 | 12.6µM* | -5.6% | -1.3 | 3.0% | ?
COc1ccc(N2C(=O)c3ccc(NC(C)=O)cc3C2=O)cc1 | -6.4 | -14.4% | 3.3% | 8.4 | 4.2% | 24.9%
O=S(=O)(Nc1cccc2cccnc12)C1CC1 | -0.7 | / | / | 10.4 | / | /
O=C(c1ccco1)n1nc(-c2ccco2)nc1SCc1ccccc1 | 42.5 | -5.3% | -17.6% | 19.5* | -111.9% | /
CCOC(=O)c1cnn(-c2ccccc2)c1-c1ccncc1 | 0.7 | -9.9% | ? | -3.3 | -5.4% | 8.7%[0.00184 µM]
O=C(CNC(=O)c1ccco1)NC1CCCCCC1 | / | -0.6% | 77.2% | / | / | 47.9%
COc1ccc(Oc2ncccc2[N+](=O)[O-])cc1 | 38.1 | 8.9% | 11.7µM* | 8.1 | 2.3% | ?
CCc1nn(CC(=O)NCCC(C)C)c(=O)c2cc3occc3n12 | / | -1.6% | / | / | / | /
Cc1ccc(-n2ncc(C(=O)NC3CCCC3)c2C2CCN(C(=O)OC(C)(C)C)CC2)c(C)c1 | / | 0.9% | / | / | / | /
Cc1ccc2[nH]c(-c3cccc(F)c3)cc(=O)c2c1 | +! | -19.2% | 4.15µM* | 14.8*! | -6.2% | 5.22µM*
COc1ccc(CNC(=O)C2CC(=O)N(C3CCCCC3)C2)cc1 (stereo not drawn) | -6.4 | 8.5% | ? | 8.0 | 13.4% | 5.9%
CC(C)CC1C(C#N)=C(N)Oc2n[nH]c(-c3cccs3)c21 (stereo not drawn) | -26.2 | 6.9% | ? | -4.9 | 1.9% | /
O=C(CSc1nnc(-c2ccco2)o1)Nc1ccccc1Cl | 12.7 | -1.6% | 145.9% | 16.0* | -15.6% | 174.4%
Cc1c(Cl)cccc1NC(=S)N(Cc1cccs1)C1CCCC1 | 12.9 | 13.1% | ? | 15.5* | -10.5% | -3.3%
CCN1C(=O)/C(=C2\SC(=S)N(CCCOC)C2=O)c2ccccc21 | -12.0 | 3.1% | 10.4µM* | -2.4 | -2.8% | ?
COc1ccccc1-c1sc2ccccc2c1-c1ccccc1OC | / | 4.1% | 2.62µM* | / | / | 13.1µM*
